# Only a selection was taken, and hits are over-represented in it overall.
# DT40 TDP1 CPT: DT40-hTDP1 cell growth loss with CPT; chicken DT40 Tdp1-/-;hTDP1 cells + 20 nM CPT, ATP luminescence, 48 h; Potency, µM (top dose mostly 46.2 µM), without a hit: top-dose activity change, negative = growth inhibition, hits mostly inhibitors; 420,000 compounds, 12% hits; note: potency is the fitted concentration of half-maximal effect; nearly all actives have a fitted effect of over 55% in size
#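 Cell growth measured by CellTiter-Glo luminescence after a minimum 48 h, 37 C compound exposure with 20 nM CPT in Tdp1-knockout DT40 cells stably expressing hTDP1, seeded 400/well; qHTS titration format.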
# HT1080NT lethal: kills 2HG-producing HT-1080-NT fibrosarcoma cells. Potency, µM (doses to about 46.1 µM), inactives show top-dose activity, negative = less viability, hits mostly cytotoxic. HT-1080-NT fibrosarcoma viability, CellTiter-Glo ATP luminescence, 48 h. 360,000 compounds, 1.6% hits. AID 686970;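 note: NT is the 2HG producing partner of a matched IDH1 knockdown line; potency is the fitted concentration of half-maximal effect; 0% = DMSO-treated cells and -100% = media-only wells without cells; nearly all actives have a fitted effect of over 55% in size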
#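 HT-1080-NT fibrosarcoma cells (2HG-overproducing), 750 cells/well in RPMI with 5% FBS, dosed after 2 h and incubated 48 h at 37C. CellTiter-Glo luminescence normalized to DMSO and no-cell wells; concentration-response curves fitted and classed.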
# DT40 TDP1 no CPT: qHTS for Inhibitors of human tyrosyl-DNA phosphodiesterase 1 (TDP1): qHTS in cells in absence of CPT. DT40 Tdp1-/- hTDP1 cells, no CPT, ATP luminescence, 48 h. Potency, µM (top dose mostly 46.2 µM), for inactives: top-dose activity change, negative = growth inhibition, hits mostly inhibitors. 420,000 compounds, 15% hits; note: potency is the fitted concentration of half-maximal effect; nearly all actives have a fitted effect of over 55% in size
#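 Seeded 400 DT40-hTDP1 cells/well (vehicle DMSO, no 20 nM CPT); pinned compounds; ≥48 hr at 37 °C; CellTiter-Glo luminescence as viability measure.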
# IL1B secr inh: inflammasome signaling inhibition, IL-1 beta readout. THP-1 LPS/ATP IL-1B secretion, AlphaLISA, 16 h; stronger effect = lower value. activity change, % at 57.5 µM. 360,000 compounds, 4.7% hits. AID 743279; in the data active = activity change below about -50%; inconclusive = mostly about -30% to -49%
#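 Secreted IL-1B measured by AlphaLISA bead assay after 16 h compound exposure of THP-1 cells; compounds (final up to 57.5 uM) added 1 h before LPS (250 ng/mL) and ATP (1.25 mM) stimulation; lower signal means less secretion.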
# HT1080 IDH1KD tx: HT-1080 IDH1 knockdown cell toxicity (counter line). 360,000 compounds, 2% hits. HT-1080 IDH1 knockdown viability, ATP luminescence, 48 h. AID 686971. Potency, µM (titrated, usually from 46.1 µM), for the others: at the highest dose activity, negative = toxicity, usual class: cytotoxic;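 note: potency is the fitted concentration of half-maximal effect; 0% = DMSO wells and -100% = cell-free medium wells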
#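 Using the IDH1-knockdown HT-1080 line run in the same batch and compound series as the NT line, viability after 48 h at 37 °C was determined by CellTiter-Glo luminescence and expressed as % activity.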
# 12-LOX inh: blocks human arachidonate 12S-lipoxygenase; P18054; purified 12hLO, xylenol orange hydroperoxide absorbance; Potency, µM (doses to about 108 µM), for the others: top-dose activity change, negative = inhibition, usual class: inhibitors; 580,000 compounds, 1.1% hits; AID 1671190; note: potency is the fitted concentration of half-maximal effect
# Target sequence (P18054 whole entry, looked up): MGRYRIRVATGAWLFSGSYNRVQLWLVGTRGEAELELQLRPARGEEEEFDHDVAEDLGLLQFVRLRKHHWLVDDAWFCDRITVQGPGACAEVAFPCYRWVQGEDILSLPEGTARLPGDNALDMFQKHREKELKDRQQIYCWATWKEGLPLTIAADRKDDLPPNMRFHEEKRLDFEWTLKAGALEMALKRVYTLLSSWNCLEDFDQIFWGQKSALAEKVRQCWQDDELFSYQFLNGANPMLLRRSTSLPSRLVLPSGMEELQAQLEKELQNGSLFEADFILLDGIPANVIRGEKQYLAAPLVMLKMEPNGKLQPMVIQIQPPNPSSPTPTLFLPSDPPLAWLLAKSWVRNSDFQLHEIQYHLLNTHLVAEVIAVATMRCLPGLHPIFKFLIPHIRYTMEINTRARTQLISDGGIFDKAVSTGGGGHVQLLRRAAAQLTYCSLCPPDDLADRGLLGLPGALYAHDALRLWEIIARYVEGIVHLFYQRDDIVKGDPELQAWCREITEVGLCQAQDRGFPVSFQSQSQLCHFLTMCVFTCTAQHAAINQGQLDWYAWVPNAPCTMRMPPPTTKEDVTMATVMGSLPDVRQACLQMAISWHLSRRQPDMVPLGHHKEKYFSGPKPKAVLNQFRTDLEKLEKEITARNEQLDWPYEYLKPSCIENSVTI
#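 Purified human 12hLO at 150 nM in 25 mM Hepes, 0.01% Triton X-100, pH 7.0, preincubated 15 min at room temperature with compound. Reaction started with 40 uM arachidonic acid, 30 min at room temperature. Hydroperoxide measured by Fe-xylenol orange, 573/405 nm absorbance ratio.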
# * hit, by the source's call; i = inactive; u = inconclusive; x = no result shown; [ ] = another dose, or the depositor's remark. Unless noted, calls come from the whole dose curve; as a rule, active = well fitted curve in the direction sought with a large enough effect; inconclusive = small, poorly fitted or top-dose-only effect, or another doubt; inactive = no such curve, though single readings can be large; an effect the other way counts as inactive or inconclusive. Unless noted, % is set by controls: 0 for no effect and ±100 for the full control effect.
SMILES,DT40 TDP1 CPT,HT1080NT lethal,DT40 TDP1 no CPT,IL1B secr inh,HT1080 IDH1KD tx,12-LOX inh
CCCNCC(=O)Nc1cccc(S(=O)(=O)NC2=NCCCCC2)c1,-2%,-2%,-20%,-10,18%,-23%
COc1ccccc1NC(=O)C1CCCN(S(=O)(=O)c2ccc3[nH]c(=O)ccc3c2)C1 (configuration not stated),21µM*,6%,u,25,1%,-6%
CCOC(=O)Cn1c(=O)c2c3c(sc2n(CCCN(C)C)c1=O)CCC(C)C3 (configuration not stated),x,x,x,x,x,38%
CCOc1ccccc1NC(=O)CCc1c(C)nn(-c2ccc(N3CCCCC3)nn2)c1C,23µM*,-1%,16µM*,-14,-12%,-8%
O=C(O)c1ccccc1SCc1ccccc1Cl,x,x,x,x,x,-21%
O=S1(=O)C[C@H](N2CCN(Cc3ccc4c(c3)OCO4)CC2)[C@@H](S(=O)(=O)c2ccccc2)C1,x,x,x,x,x,-12%
Cc1ccc(C(=O)N/N=C/c2ccccc2)cc1,x,x,x,x,x,-41%
COc1cc2c(NC3CCN(C)CC3)nc(N3CCCCC3)nc2cc1OCCCN(C)C,4µM*,x,10µM*,x,x,x
CCc1nn2c(=O)cc(COC(=O)c3ccc(NC(=O)C4CCCCC4)cc3)nc2s1,u,x,18µM*,x,x,-24%
COc1ccc(CCC(C)NC2CCCCCCC2)cc1 (configuration not stated),u,u,u,-73*,u,24%
CC12C(=O)N(Cc3ccco3)C(=O)C1C1c3ccccc3C2c2ccccc21 (configuration not stated),u,-19%,23µM*,-5,-20%,0%
CCc1nc(CN2CCCC(CO)(CC3CC3)C2)cs1 (configuration not stated),x,x,x,x,x,26%
Cc1cc2nc(-c3ccc(SCC(=O)N4CCN(C(=O)c5ccco5)CC4)nc3)[nH]c2cc1C,u,u,u,u,u,0%
CC(C)(C)OC(=O)N1CCC(c2c(C(=O)N3CCN(c4ccccc4F)CC3)cnn2C(C)(C)C)CC1,23µM*,x,u,x,x,-22%
CC1CCC(C(=O)NNC(=O)c2cc(-c3ccco3)[nH]n2)CC1 (configuration not stated),18µM*,18%,16µM*,-4,14%,14%
O=C(c1cnc(N2CCCCC2)c2ccccc12)N1CCN(c2ccc(Cl)cc2)CC1,15µM*,x,23µM*,x,x,-24%
COc1cccc(C(=O)NC[C@@H]2CC[C@H]3C[C@@H]2C3(C)C)c1,x,x,x,x,x,-4%[176 µM]
COc1cc2cc(C(=O)NCC(=O)Nc3ccc4c(c3)OCO4)n(C)c2c(OC)c1OC,x,x,x,x,x,42%
O=C1Nc2ccccc2N(C(=O)c2ccc3ccccc3c2)C1c1nc2ccccc2[nH]1 (configuration not stated),10µM*,u,21µM*,-2,u,-12%
COc1ccc(CC(N)c2csc(Nc3nncc4ccccc34)n2)cc1 (configuration not stated),u,u,18µM*,0,u,u
Clc1ccccc1-c1nn2c(-c3cc(-c4ccccc4)n[nH]3)nnc2s1,13µM*,x,11µM*,x,x,x
CCOCCn1ccc2c(OCC(=O)Nc3cccc(F)c3)cccc2c1=O,-29%,x,u,x,x,-25%
Clc1ccc(SCCOCCN2CCc3ccccc3C2)cc1,u,23µM*,u,u,u,u
CCCOc1ccc(C(=O)Nc2ccc(NC(=O)c3ccccc3)c(Br)c2)cc1,15µM*,x,-71%,x,x,-23%
COC(=O)c1ccccc1NC(=O)C1=C(C)C(=O)OC12CCCCCC2,18µM*,x,16µM*,x,x,-11%
SMILES,DT40 TDP1 CPT,HT1080NT lethal,DT40 TDP1 no CPT,IL1B secr inh,HT1080 IDH1KD tx,12-LOX inh
Nc1c(N(CCC2=CCCCC2)C(=O)Cc2ccc(F)cc2)c(=O)[nH]c(=O)n1Cc1ccccc1,u,-4%,u,7,-7%,-27%
Cc1nn(-c2ccc(N3CCCCC3)nn2)c(C)c1CCC(=O)Nc1ccc(F)cc1F,16µM*,x,18µM*,x,x,0%
CCC(=O)NC(=S)Nc1ccc(N2CCN(C(=O)c3ccc(Cl)cc3)CC2)cc1,21µM*,-29%,u,-9,-10%,-30%
Cc1cc(Cl)c(S(=O)(=O)N2CCCCCC2)cc1OCC(=O)NC1CCCCC1,-8%,-4%,1%,-6,2%,-3%
CCOc1ccc(NC(=O)c2nc(SCc3ccccc3F)ncc2Cl)cc1,-9%,x,-23%,x,x,x
CC(C)NC(=O)C(=O)NC1CC(C)(C)NC(C)(C)C1,x,x,x,x,x,-23%
C/C(=N\NC(=O)CCCNc1ccccc1)c1ccncc1,2%,12%,-21%,0,3%,-13%
O=c1[nH]n(Cc2ccccc2)c(=O)c2ccccc12,u,4%,8.9µM*,17,u,6%
CCc1ccc(C(=O)NC(C)C2CCCO2)s1 (configuration not stated),x,x,x,x,x,-22%
O=[N+]([O-])c1cc(Cl)cc2c1nc(NCCO)c1ccccc12,18%,u,u,-83*,u,5%
COc1ccc(OCc2cc(C(=O)NCCc3nc(C)c(C)s3)no2)c(Cl)c1,x,x,x,x,x,8%
CC(C)CNS(=O)(=O)c1ccc(CCC(=O)NCCC2=CCCCC2)cc1,u,-6%,23µM*,-10,-5%,32%
Cc1ccc(-c2cc(C(=O)NCc3ccco3)c3ccccc3n2)cc1C,x,x,x,x,x,-8%
O=C1N[C@@H](c2ccccc2)COC(=O)[C@@H](Cc2ccc(F)cc2)C/C=C\C[C@H]1CC(=O)N(CCO)Cc1ccccc1,15µM*,u,10µM*,u,u,u
CC(O)(c1cccc(F)c1)c1nc(-c2cnc3ccccc3c2)cs1 (configuration not stated),15µM*,15µM*,13µM*,57,u,-20%
O=C(Cc1c(F)cccc1Cl)Nc1cccc(S(=O)(=O)NC2=NCCCCC2)c1,-25%,8%,-14%,-9,14%,3%
OCCOc1ccc(CNCC2CCCO2)cc1 (configuration not stated),x,x,x,x,x,-3%
COc1ccc(N2CC(NC(=O)NCCC(C)C)CC2=O)cc1 (configuration not stated),u,-1%,-21%,-65*,-4%,-10%
CC1CCCC(NC(=S)NC(=O)c2ccco2)C1C (configuration not stated),15µM*,-6%,u,15,-10%,32µM*
CCOc1ccccc1N1CCN(C(=O)Nc2ccc(F)c(Cl)c2)CC1,u,5%,23µM*,-5,0%,-23%
COc1ccc(C2C(=O)N(C3CCCCC3)CC(=O)N2Cc2ccc3c(c2)OCO3)cc1 (configuration not stated),u,-11%,u,-23,-5%,-19%
CC(C)CC1(C)OCC(CN2CCCCC2)O1 (configuration not stated),x,x,x,x,x,-15%
COc1ccccc1NC(=O)Nc1nc(CC(=O)NC2CCCC2)cs1,u,7%,16µM*,-8,-3%,4%

# From PubChem
